In PubChem BioAssay (EPA / NIEHS):
Active and inactive are the calls of the source. How the source made its calls: active means hit-call score of the fitted dose curve at least 0.9, where 1 is the maximum; inactive means score below 0.9.

Assays:
[1] = target: Paired box protein Pax-6 (Homo sapiens) (UniProt P26367); test: ATG_Pax6_CIS: Attagene CIS-FACTORIAL HepG2 Assay for human Paired Box 6 (PAX6) (AID 2282956); conditions: HepG2 CIS-FACTORIAL PAX6 reporter transcription, RNA readout; actives raise or lower the signal
Chain of Paired box protein Pax-6 (Homo sapiens) (P26367 whole entry, looked up): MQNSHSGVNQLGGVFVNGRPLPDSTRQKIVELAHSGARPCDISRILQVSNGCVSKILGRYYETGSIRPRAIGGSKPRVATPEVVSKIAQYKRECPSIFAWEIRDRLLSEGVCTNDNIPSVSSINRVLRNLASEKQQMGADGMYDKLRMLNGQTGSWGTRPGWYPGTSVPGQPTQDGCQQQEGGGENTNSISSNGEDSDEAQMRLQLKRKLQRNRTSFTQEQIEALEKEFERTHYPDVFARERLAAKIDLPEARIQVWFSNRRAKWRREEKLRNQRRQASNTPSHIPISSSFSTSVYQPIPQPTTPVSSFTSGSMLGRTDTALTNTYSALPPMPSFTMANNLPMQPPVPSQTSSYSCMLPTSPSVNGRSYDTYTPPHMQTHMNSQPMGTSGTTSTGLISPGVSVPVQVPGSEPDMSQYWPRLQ
Summary of the method: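 Multiplexed cis-reporter HepG2 system; 24 h treatment; reporter mRNA read by RT-PCR/CE fluorescence; bidirectional fit vs DMSO.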

[2] = ATG_PXRE_CIS: Attagene CIS-FACTORIAL HepG2 Assay for human Pregnane X Receptor Element (PXRE) (AID 2282957); conditions: HepG2 Attagene CIS-FACTORIAL PXRE reporter, mRNA; actives raise or lower the signal
Summary of the method: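 HepG2 cells transiently transfected with cis-regulated multiple reporter transcription units; endogenous factor activity measured as reporter mRNA 24 h after dosing. RT-PCR, fluorescent primer extension, HpaI digestion, capillary electrophoresis; bidirectional fit versus DMSO baseline.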

[3] = ATG_PPRE_CIS: Attagene CIS-FACTORIAL HepG2 Assay for human Peroxisome Proliferator-activated Response Element (PPRE) (AID 2282958); conditions: HepG2 PPRE cis-element reporter, Attagene transcription factor profiling; actives raise or lower the signal
Summary of the method: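 Measured endpoint: PPRE-controlled reporter mRNA, detected by RT-PCR and capillary electrophoresis fluorescence, from transiently transfected HepG2 cells 24 h after dosing. Curves fitted in both directions using DMSO baseline.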

[4] = ATG_RORE_CIS: Attagene CIS-FACTORIAL HepG2 Assay for human RAR-related Orphan Receptor Element (RORE) (AID 2282959); conditions: HepG2 Attagene cis-factorial RORE reporter, mRNA; actives raise or lower the signal
Summary of the method: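 Transiently transfected HepG2 reporter cells were treated 24 h. Reporter transcripts were detected by RT-PCR and capillary electrophoresis, with bidirectional fitting against DMSO.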

[5] = ATG_Sox_CIS: Attagene CIS-FACTORIAL HepG2 Assay for human SRY-box transcription factor (SOX) (AID 2282960); conditions: HepG2 Attagene cis-factorial SOX reporter, mRNA; actives raise or lower the signal
Summary of the method: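 Gain- or loss-of-signal endpoint, fitted bidirectionally with DMSO as negative control. Based on reporter mRNA from transfected HepG2 cells harvested 24 h post-treatment and quantified via RT-PCR and capillary electrophoresis.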

[6] = target: Transcription factor Sp1 (Homo sapiens) (UniProt P08047); test: ATG_Sp1_CIS: Attagene CIS-FACTORIAL HepG2 Assay for human Specificity Protein 1 (Sp1) (AID 2282961); conditions: HepG2 Sp1 cis-reporter transcription, actives raise or lower the signal
Chain of Transcription factor Sp1 (Homo sapiens) (P08047 whole entry, looked up, the tested form may be a part): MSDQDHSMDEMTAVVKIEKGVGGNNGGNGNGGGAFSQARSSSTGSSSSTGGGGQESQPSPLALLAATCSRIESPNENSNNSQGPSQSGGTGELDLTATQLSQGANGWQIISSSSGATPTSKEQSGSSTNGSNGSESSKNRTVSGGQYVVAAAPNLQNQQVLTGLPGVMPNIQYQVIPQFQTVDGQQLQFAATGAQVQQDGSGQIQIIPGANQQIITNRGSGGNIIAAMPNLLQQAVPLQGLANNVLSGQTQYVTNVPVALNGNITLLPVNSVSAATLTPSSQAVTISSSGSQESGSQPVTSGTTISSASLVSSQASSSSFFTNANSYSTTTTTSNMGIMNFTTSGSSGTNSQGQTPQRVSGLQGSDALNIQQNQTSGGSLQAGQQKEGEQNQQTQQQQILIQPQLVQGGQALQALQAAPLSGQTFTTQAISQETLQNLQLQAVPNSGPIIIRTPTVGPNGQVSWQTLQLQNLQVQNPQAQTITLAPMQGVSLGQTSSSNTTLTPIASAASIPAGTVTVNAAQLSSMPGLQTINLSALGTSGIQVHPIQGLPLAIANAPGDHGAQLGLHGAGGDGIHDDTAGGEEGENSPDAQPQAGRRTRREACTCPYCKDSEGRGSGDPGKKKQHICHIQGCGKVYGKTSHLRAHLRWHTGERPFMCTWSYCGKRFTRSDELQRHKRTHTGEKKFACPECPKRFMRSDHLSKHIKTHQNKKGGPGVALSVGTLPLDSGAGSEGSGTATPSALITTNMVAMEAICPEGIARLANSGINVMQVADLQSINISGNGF
Summary of the method: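 Endpoint reflects endogenous Sp1 transcriptional activity, not an exogenous fusion protein: HepG2 cells with transfected cis-regulated reporters, 24 h dosing, RT-PCR/capillary electrophoresis mRNA read-out, DMSO-normalised bidirectional fit.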

[7] = ATG_SREBP_CIS: Attagene CIS-FACTORIAL HepG2 Assay for human Sterol Regulatory Element Binding (SREBP) (AID 2282962); conditions: HepG2 Attagene cis-factorial SREBP reporter, mRNA; actives raise or lower the signal
Summary of the method: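 mRNA induction of transfected cis-promoter reporters in HepG2 cells, 24 h post-dose. Detection: RT-PCR with 6-FAM-labelled products, HpaI digest, capillary electrophoresis. DMSO served as negative control and baseline.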

[8] = target: Signal transducer and activator of transcription 3 (Homo sapiens) (UniProt P40763); test: ATG_STAT3_CIS: Attagene CIS-FACTORIAL HepG2 Assay for human Signal Transducer and Activator of Transcription 3 (STAT3) (AID 2282963); conditions: HepG2, Attagene cis-factorial STAT3 reporter transcription; actives raise or lower the signal
Chain of Signal transducer and activator of transcription 3 (Homo sapiens) (P40763 whole entry, looked up): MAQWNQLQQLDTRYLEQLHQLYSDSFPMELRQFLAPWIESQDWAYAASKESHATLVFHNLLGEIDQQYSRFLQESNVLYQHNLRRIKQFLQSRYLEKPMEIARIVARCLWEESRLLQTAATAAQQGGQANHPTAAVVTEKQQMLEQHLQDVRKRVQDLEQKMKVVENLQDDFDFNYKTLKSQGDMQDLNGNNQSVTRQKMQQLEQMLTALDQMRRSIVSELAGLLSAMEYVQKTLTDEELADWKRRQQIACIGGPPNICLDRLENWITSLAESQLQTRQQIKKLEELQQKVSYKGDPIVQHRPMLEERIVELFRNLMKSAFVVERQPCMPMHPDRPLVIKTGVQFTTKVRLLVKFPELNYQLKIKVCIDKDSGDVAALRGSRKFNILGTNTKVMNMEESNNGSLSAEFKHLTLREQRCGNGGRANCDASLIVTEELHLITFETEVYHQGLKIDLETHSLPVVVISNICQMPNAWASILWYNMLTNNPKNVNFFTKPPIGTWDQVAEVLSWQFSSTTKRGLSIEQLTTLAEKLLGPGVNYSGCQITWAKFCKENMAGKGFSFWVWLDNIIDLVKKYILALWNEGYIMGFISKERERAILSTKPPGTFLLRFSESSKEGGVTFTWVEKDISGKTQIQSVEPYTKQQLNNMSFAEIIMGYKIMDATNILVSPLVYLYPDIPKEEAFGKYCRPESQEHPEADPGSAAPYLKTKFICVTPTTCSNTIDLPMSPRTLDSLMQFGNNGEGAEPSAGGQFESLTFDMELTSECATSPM
Summary of the method: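 Transcript-level reporter assay. HepG2 transient MRTU transfection, 24 h exposure, fluorescence detection after RT-PCR and CE; DMSO baseline.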

[9] = ATG_TA_CIS: Attagene CIS-FACTORIAL HepG2 Assay for human TA Basal Promoter (AID 2282964); conditions: HepG2 Attagene CIS-factorial TA basal promoter reporter; actives raise or lower the signal
Summary of the method: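 Transfected HepG2, 24 h compound exposure; RNA → RT-PCR → FAM primer extension → HpaI cut → CE fluorescence. Gain/loss-of-signal fitted against DMSO negative control. Background-control readout.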

[10] = ATG_TCF_b_cat_CIS: Attagene CIS-FACTORIAL HepG2 Assay for human T-Cell-Factor with beta-catenin (TCF/b-cat) (AID 2282965); conditions: HepG2 TCF/beta-catenin cis-reporter transcription, actives raise or lower the signal
Summary of the method: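 Using capillary electrophoresis as the read-out, labelled reporter cDNA fragments from transiently transfected HepG2 were sized and quantified. Exposure lasted 24 hours; activity in either direction was referenced to DMSO.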

SMILES | outcome [1] | AC50 [2] | outcome [3] | outcome [4] | outcome [5] | outcome [6] | outcome [7] | outcome [8] | outcome [9] | outcome [10] | outcome [2] | AC50 [3] | AC50 [4]
CC(=O)c1ccc2c(c1)CCCC2 | inactive | 26.4 µM (active) | inactive | inactive | inactive | inactive | inactive | inactive | inactive | inactive |  |  | 
CCCCCCCCC(=O)OCC | inactive |  | inactive | inactive | inactive | inactive | inactive | inactive | inactive | inactive | inactive |  | 
C1=Cc2ccccc2C1 | inactive | 9.16 µM (active) | inactive | inactive | inactive | inactive | inactive | inactive | inactive | inactive |  |  | 
CC(=O)c1ccc[nH]1 | inactive |  | inactive | inactive | inactive | inactive | inactive | inactive | inactive | inactive | inactive |  | 
CCc1c(C(=O)O)c(=O)cnn1-c1ccc(Cl)cc1 | inactive | 52.3 µM (active) | inactive | inactive | inactive | inactive | inactive | inactive | inactive | inactive |  |  | 
CCCCCCCCCCCCCOP(=O)(O)O | inactive | 7.54 µM (active) | inactive | inactive | inactive | inactive | inactive | inactive | inactive | inactive |  |  | 
O=C(c1ccccc1)c1ccc(O)c(O)c1O | inactive | 26.9 µM (active) | inactive | inactive | inactive | inactive | inactive | inactive | inactive | inactive |  |  | 
CC(=O)C=CC1C(C)=CCC(C)C1(C)C (stereo not given) | inactive | 0.972 µM (active) | inactive | inactive | inactive | inactive | inactive | inactive | inactive | inactive |  |  | 
Nc1ccc(N=Nc2ccccc2)c(N)n1 | inactive |  |  |  | inactive | inactive | inactive | inactive | inactive | inactive | inactive | 100 µM (active) | 51.6 µM (active)
CCCCNc1ccc(NCCCC)c2c1C(=O)c1ccccc1C2=O | inactive | 0.886 µM (active) | inactive | inactive | inactive | inactive | inactive | inactive | inactive | inactive |  |  | 
COC=O | inactive |  | inactive | inactive | inactive | inactive | inactive | inactive | inactive | inactive | inactive |  | 
CCCCCCOc1cc(C)c(O)c(C)c1C | inactive | 3.01 µM (active) | inactive | inactive | inactive | inactive | inactive | inactive | inactive | inactive |  |  | 
